Experimental data taken from PubChem BioAssay (Tox21).
Several values for one entry are separate records, joined by “and”; a condition that tells them apart may be missing. Equal values may be shown once. Inconclusive results are not listed. Entries that show only a call come without a potency. Activity calls are given as the source filed them. Unless noted, the call rests on the fitted dose curve; in most records, active means well fitted curve in the direction sought with a large enough effect in the repeat runs; inconclusive means weak or mixed curves; inactive means no such curve, though single readings can be large; an effect the other way counts as inactive or inconclusive.

Key:
[1] = qHTS assay to identify small molecule antagonists of the thyroid receptor (TR) signaling pathway (AID 743065); further: nearly all actives have a fitted effect of over 55% in size; further: potency means the concentration at half of the fitted maximal effect
Summary of the method: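 GH3.TRE-Luc rat pituitary cells carrying two TR response elements driving luciferase were plated for 4 h, given compound plus 1 nM T3 (final), and incubated 23.5 h at 37 C. ONE-Glo luminescence measured reporter inhibition; CellTiter-Fluor fluorescence tracked cytotoxicity.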

[2] = tested on: thyroid hormone receptor (rat, GH3 cells); experiment: qHTS assay to identify small molecule agonists of the thyroid receptor (TR) signaling pathway (AID 743066; calls by dose curve)
[3] = target: Estrogen receptor (Homo sapiens) (UniProt P03372); experiment: qHTS assay to identify small molecule agonists of the estrogen receptor alpha (ER-alpha) signaling pathway (AID 743075; calls by dose curve)
Estrogen receptor (Homo sapiens), sequence (P03372 whole entry, looked up): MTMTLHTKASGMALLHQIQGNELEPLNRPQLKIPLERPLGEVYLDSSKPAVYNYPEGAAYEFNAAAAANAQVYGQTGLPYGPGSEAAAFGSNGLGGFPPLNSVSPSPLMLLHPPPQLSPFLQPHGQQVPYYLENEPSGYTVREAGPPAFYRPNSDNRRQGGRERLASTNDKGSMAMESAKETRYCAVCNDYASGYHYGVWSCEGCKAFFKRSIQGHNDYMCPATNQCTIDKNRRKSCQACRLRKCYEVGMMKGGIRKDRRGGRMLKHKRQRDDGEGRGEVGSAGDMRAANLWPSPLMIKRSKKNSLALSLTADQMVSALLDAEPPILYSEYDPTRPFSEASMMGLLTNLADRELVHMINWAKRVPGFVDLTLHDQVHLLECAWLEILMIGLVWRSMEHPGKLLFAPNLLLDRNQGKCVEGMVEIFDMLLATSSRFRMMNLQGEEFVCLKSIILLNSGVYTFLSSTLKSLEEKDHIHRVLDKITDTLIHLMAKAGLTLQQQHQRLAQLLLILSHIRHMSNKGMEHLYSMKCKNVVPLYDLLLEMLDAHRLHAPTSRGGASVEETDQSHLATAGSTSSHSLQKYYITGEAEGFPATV

[4] = qHTS assay to identify small molecule antagonists of the estrogen receptor alpha (ER-alpha) signaling pathway using the BG1 cell line - cell viability counter screen (AID 743081);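 further: compound given together with 17beta-estradiol as the ER stimulus; series mostly up to about 70 µM; nearly all actives have a fitted effect of over 45% in size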
[5] = qHTS assay to identify aromatase inhibitors - cell viability counter screen (AID 743084);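 further: cells stimulated with testosterone during compound exposure; nearly all actives have a fitted effect of over 55% in size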
[6] = target: Aryl hydrocarbon receptor (Homo sapiens) (UniProt P35869); experiment: qHTS assay to identify small molecule that activate the aryl hydrocarbon receptor (AhR) signaling pathway (AID 743085); further: nearly all actives have a fitted effect of over 15% in size; further: potency means the concentration at half of the fitted maximal effect;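 on activation: HG2L7.5c1 human HepG2 liver cells with stably integrated DRE-driven firefly reporter; series mostly up to about 70 µM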
Aryl hydrocarbon receptor (Homo sapiens), sequence (P35869 whole entry, looked up): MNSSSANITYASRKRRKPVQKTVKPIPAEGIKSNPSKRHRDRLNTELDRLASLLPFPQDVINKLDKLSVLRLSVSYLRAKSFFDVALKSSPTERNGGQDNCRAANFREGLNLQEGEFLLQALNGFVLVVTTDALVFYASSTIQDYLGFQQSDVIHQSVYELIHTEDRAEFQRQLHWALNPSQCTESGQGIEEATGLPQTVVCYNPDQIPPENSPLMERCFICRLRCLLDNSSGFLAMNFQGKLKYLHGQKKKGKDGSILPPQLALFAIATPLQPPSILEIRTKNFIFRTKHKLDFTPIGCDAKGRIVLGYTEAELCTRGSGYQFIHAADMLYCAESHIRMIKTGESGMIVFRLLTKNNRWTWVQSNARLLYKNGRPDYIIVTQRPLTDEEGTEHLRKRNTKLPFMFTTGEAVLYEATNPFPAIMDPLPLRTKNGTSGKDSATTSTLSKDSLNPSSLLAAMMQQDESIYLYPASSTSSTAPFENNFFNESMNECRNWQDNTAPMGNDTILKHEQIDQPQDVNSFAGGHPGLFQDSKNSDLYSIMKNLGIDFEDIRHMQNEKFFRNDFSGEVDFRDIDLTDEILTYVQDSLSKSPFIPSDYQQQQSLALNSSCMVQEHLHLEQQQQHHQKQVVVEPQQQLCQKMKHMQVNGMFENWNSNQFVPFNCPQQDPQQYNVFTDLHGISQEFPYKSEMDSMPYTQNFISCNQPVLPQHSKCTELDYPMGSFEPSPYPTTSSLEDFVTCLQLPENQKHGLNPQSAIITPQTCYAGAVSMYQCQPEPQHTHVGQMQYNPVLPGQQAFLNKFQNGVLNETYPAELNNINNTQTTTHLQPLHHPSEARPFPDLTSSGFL
Summary of the method: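 Steps: seed HepG2-AhR-luc cells; allow 5 h at 37C; pin-transfer test compound or vehicle; incubate 24 h at 37C; add viability dye (30 min, 37C) and read fluorescence; add luciferase substrate (30 min, RT) and read luminescence.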

[7] = qHTS assay to identify small molecule that activate the aryl hydrocarbon receptor (AhR) signaling pathway - cell viability counter screen (AID 743086); further: nearly all actives have a fitted effect of over 45% in size; further: potency means the concentration at half of the fitted maximal effect
Summary of the method: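 HepG2-AhR-luc (HG2L7.5c1) cells, 4000/well, were preincubated 5 h at 37C, exposed to compound in qHTS format for 24 hr at 37C, then given CellTiter-Fluor for 30 min; viability was read as fluorescence in the reporter wells.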

[8] = target: Peroxisome proliferator-activated receptor gamma (Homo sapiens) (UniProt P37231); experiment: qHTS assay to identify small molecule agonists of the peroxisome proliferator-activated receptor gamma (PPARg) signaling pathway (AID 743094; active means well fitted activation curve with a large enough effect in the signal ratio in the repeat runs, not every such curve was filed as active; the % refers to the signal ratio)
Peroxisome proliferator-activated receptor gamma (Homo sapiens), sequence (P37231 whole entry, looked up): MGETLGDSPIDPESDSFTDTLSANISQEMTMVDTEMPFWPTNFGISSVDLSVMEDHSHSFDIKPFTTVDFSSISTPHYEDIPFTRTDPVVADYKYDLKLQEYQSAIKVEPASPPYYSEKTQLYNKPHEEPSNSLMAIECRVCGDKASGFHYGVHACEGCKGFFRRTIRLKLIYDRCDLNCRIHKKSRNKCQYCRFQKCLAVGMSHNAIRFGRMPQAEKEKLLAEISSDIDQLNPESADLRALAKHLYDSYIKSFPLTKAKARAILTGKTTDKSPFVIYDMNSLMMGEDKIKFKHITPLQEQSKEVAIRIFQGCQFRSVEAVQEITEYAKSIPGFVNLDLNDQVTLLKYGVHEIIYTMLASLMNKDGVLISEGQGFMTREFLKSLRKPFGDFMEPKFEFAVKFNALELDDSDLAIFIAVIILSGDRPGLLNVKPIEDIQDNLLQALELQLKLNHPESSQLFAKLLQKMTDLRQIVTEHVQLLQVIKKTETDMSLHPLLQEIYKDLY
Summary of the method: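 Cell-based bla reporter, HEK293H background, PPARg-driven UAS. Pre-incubation 5 h, 37C, 5% CO2. Compound 17 h, 37C. Substrate 1 h RT; fluorescence.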

[9] = qHTS assay to identify small molecule antagonists of the peroxisome proliferator-activated receptor gamma (PPARg) signaling pathway - cell viability counter screen (AID 743194); settings: Potency: co-treated with 50 nM rosiglitazone; further: nearly all actives have a fitted effect of over 55% in size; further: potency means the concentration at half of the fitted maximal effect
Summary of the method: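 PPARg-UAS-bla HEK293H cells were plated, rested 5 h at 37 C, then treated with compounds plus rosiglitazone (50 nM final) for 17 h at 37 C; viability was then read by CellTiter-Glo luminescence after 30 min at room temperature.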

[10] = qHTS assay for small molecule agonists of the antioxidant response element (ARE) signaling pathway - cell viability counter screen (AID 743203; calls by dose curve; further: nearly all actives have a fitted effect of over 55% in size; further: potency means the concentration at half of the fitted maximal effect)
Summary of the method: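 Measured in the same wells as the beta-lactamase ARE reporter, this read-out is CellTiter-Glo luminescence from HepG2 ARE-bla cells given compounds for 16 hrs.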

[11] = qHTS assay for small molecule activators of the heat shock response signaling pathway (AID 743210; active means well fitted activation curve with a large enough effect in the signal ratio in the repeat runs, with a control signal flat, not every such curve was filed as active; the % refers to the signal ratio;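 further: HeLa cells with beta-lactamase reporter driven by heat shock elements; series mostly up to about 63 µM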)
Summary of the method: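 Activation of heat shock element-controlled beta-lactamase expression is measured in HeLa cells by LiveBLAzer FRET fluorescence, with compound exposure lasting 5 h at 37 C and substrate loading 2.5 h at room temperature.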

Aromatase (Homo sapiens) = Aromatase (Homo sapiens) (UniProt P11511); experiment: qHTS assay to identify aromatase inhibitors (AID 743083); further: nearly all actives have a fitted effect of over 55% in size; further: potency means the concentration at half of the fitted maximal effect
Aromatase (Homo sapiens), sequence (P11511 whole entry, looked up): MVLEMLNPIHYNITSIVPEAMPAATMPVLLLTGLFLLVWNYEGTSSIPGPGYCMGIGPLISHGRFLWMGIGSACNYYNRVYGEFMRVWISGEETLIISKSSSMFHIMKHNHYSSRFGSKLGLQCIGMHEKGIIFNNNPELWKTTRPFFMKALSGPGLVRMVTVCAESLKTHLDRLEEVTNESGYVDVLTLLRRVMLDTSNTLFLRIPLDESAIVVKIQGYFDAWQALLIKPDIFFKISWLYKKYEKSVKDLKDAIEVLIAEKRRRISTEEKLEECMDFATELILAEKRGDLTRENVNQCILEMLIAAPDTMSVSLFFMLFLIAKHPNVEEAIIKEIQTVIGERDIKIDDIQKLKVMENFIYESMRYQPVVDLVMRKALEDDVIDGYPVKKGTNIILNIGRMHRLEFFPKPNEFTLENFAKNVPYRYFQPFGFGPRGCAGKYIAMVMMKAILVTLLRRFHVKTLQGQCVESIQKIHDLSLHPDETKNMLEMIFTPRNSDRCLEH

[12] = qHTS assay for small molecule agonists of the antioxidant response element (ARE) signaling pathway (AID 743202; active means well fitted activation curve with a large enough effect in the signal ratio in the repeat runs, not every such curve was filed as active; the % refers to the signal ratio; further: potency means the concentration at half of the fitted maximal effect)
Summary of the method: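 Steps: seed ARE-bla HepG2 cells (2,000/well); incubate 5 h at 37 C; add compounds by pin tool; incubate 16 h at 37 C; add FRET substrate; read fluorescence after 2 h at RT.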

[13] = qHTS assay to identify small molecule agonists of the peroxisome proliferator-activated receptor delta (PPARd) signaling pathway - cell viability counter screen (AID 743211); further: nearly all actives have a fitted effect of over 55% in size; further: potency means the concentration at half of the fitted maximal effect
Summary of the method: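 Viability of GeneBLAzer PPARd UAS-bla HEK293H cells was assessed after 17 h compound incubation at 37C, using CellTiter-Glo reagent added after the reporter read and luminescence recorded 30 min later.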

[14] = target: Estrogen receptor (Homo sapiens) (UniProt P03372); experiment: qHTS assay to identify small molecule antagonists of the estrogen receptor alpha (ER-alpha) signaling pathway (AID 743069; active means well fitted curve in the direction sought with a large enough effect in the signal ratio in the repeat runs, not every such curve was filed as active; the % refers to the signal ratio)
Summary of the method: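 Screening used a UAS-driven beta-lactamase reporter integrated into HEK293 cells expressing ER-alpha, stimulated with 17beta-estradiol alongside test compounds over 18 hr at 37C; signal came from LiveBLAzer B/G FRET fluorescence.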

[15] = qHTS assay to identify small molecule antagonists of the estrogen receptor alpha (ER-alpha) signaling pathway - cell viability counter screen (AID 743074; calls by dose curve; further: nearly all actives have a fitted effect of over 45% in size)
[16] = target: Estrogen receptor (Homo sapiens) (UniProt P03372); experiment: qHTS assay to identify small molecule agonists of the estrogen receptor alpha (ER-alpha) signaling pathway using the BG1 cell line (AID 743079); further: nearly all actives have a fitted effect of over 20% in size
[17] = qHTS assay to identify small molecule antagonists of the estrogen receptor alpha (ER-alpha) signaling pathway using the BG1 cell line (AID 743080; calls by dose curve;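 further: BG1 cells stimulated with 17beta-estradiol alongside compound; series mostly up to about 70 µM; nearly all actives have a fitted effect of over 25% in size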)
Summary of the method: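 BG1-Luc-4E2 cells (endogenous full-length ER-alpha, stable 4×ERE-luciferase) were starved 5 days in phenol-red-free medium with 10% charcoal-stripped FBS, plated 24 h, then given compound plus 17beta-estradiol for 21.5 h at 37 C; ONE-Glo luminescence read after 30 min.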

[18] = target: Peroxisome proliferator-activated receptor gamma (Homo sapiens) (UniProt P37231); experiment: qHTS assay to identify small molecule antagonists of the peroxisome proliferator-activated receptor gamma (PPARg) signaling pathway (AID 743191; calls by dose curve; further: series mostly up to about 63 µM; nearly all actives have a fitted effect of over 30% in size)
Summary of the method: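 GeneBLAzer PPARg UAS-bla HEK293H cells carrying a UAS-driven beta-lactamase reporter were plated at 3000 cells/well, preincubated 5 h at 37C, then given compound for 17 h at 37C; LiveBLAzer B/G FRET substrate was read after 1 h at room temperature.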

[19] = qHTS assay for small molecule activators of the heat shock response signaling pathway - cell viability counter screen (AID 743209); further: nearly all actives have a fitted effect of over 50% in size
Summary of the method: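 Same-well multiplex: after 2.5 h room-temperature incubation with LiveBLAzer B/G substrate and fluorescence reading, CellTiter-Glo reagent was added to HSE-bla HeLa cells that had received compound for 5 h at 37 C; luminescence read after 30 min.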

Row | Structure (SMILES) | Potency [1] | Potency [2] | Potency [3] | Potency [4] | Potency [5] | Potency [6] | Potency [7] | Potency [8] | Potency [9] | Potency [10] | outcome [11] | Potency (Aromatase (Homo sapiens)) | Potency [12] | Potency [13] | Potency [14] | Potency [15] | Potency [16] | Potency [17] | Potency [18] | Potency [19]
1 | CN(C)c1ccc(N(C)C)cc1 | inactive | inactive | inactive | inactive | inactive | 61.3 µM (active) | inactive | inactive | inactive | inactive | inactive |  |  |  |  |  |  |  |  | 
2 | CCOP(O)OCC | inactive | inactive |  | inactive | inactive | inactive | inactive | inactive | inactive | inactive | inactive | inactive | inactive | inactive |  |  |  |  |  | 
3 | O=C(NC(=O)c1c(F)cccc1F)Nc1cc(Cl)c(Oc2ncc(C(F)(F)F)cc2Cl)c(Cl)c1 | 8.27 µM (active) | inactive | inactive | inactive | inactive | inactive | inactive |  | inactive |  |  |  |  |  |  |  |  |  |  | 
4 | NCCCNCCCN | 62.1 µM (active) |  |  | inactive |  | inactive | inactive |  | inactive | inactive | inactive | 62.1 µM (active) |  |  |  |  |  |  |  | 
5 | Cc1c(F)c(F)c(COC(=O)C2C(/C=C(\Cl)C(F)(F)F)C2(C)C)c(F)c1F (stereo unspecified) |  | inactive | inactive | inactive | inactive |  | inactive | inactive | inactive | inactive | inactive | inactive |  | inactive | inactive | inactive | inactive | inactive | inactive | 
6 | CCCCC(CC)COP(=O)(Oc1ccccc1)Oc1ccccc1 (stereo unspecified) |  | inactive | inactive | inactive | inactive | inactive | inactive | inactive | inactive | inactive | inactive | inactive |  |  | inactive | inactive | inactive | inactive | inactive | inactive
7 | CN1C[C@H](CNC(=O)OCc2ccccc2)C[C@@H]2c3cccc4c3c(cn4C)C[C@H]21 | 10.6 µM (active) |  | inactive |  |  |  | 29.8 µM (active) |  | 26.6 µM (active) | 33.5 µM (active) | inactive |  |  | 26.6 µM (active) |  | inactive |  | inactive | inactive | 
8 | N#Cc1cc(I)c(O)c(I)c1 | 27.3 µM (active) | inactive |  | inactive | inactive | inactive | inactive |  |  |  | inactive |  |  |  |  |  |  |  |  | inactive
9 | COC(=O)C(Br)CBr (stereo unspecified) | inactive |  | inactive | inactive | inactive | inactive | inactive |  |  | inactive | inactive | inactive |  | inactive | inactive | inactive | inactive | inactive |  | inactive
10 | CCOP(=S)(OCC)Oc1nc(Cl)c(Cl)cc1Cl |  | inactive | inactive | inactive | inactive | 27.4 µM (active) and 10.9 µM (active) | inactive | inactive | inactive | inactive | inactive | inactive |  | inactive | inactive | inactive | inactive | inactive |  | 
11 | Cl/C=C\C[N+]12CN3CN(CN(C3)C1)C2 |  | inactive | inactive | inactive |  |  | inactive |  |  | inactive | inactive |  |  | inactive | inactive | inactive | inactive | inactive |  | inactive
12 | C=CC(=O)NCNC(=O)C=C | inactive | inactive | inactive |  |  |  | inactive |  |  | inactive | inactive | inactive |  | inactive |  |  |  |  |  | 
13 | COc1ccc(-c2ccccc2)cc1NNC(=O)OC(C)C | 71.5 µM (active) | inactive | inactive | inactive | inactive |  |  |  | inactive | inactive | inactive | inactive | 16 µM (active) | inactive |  |  |  |  |  | 
14 | ClP(Cl)(Cl)(Cl)Cl |  | inactive | inactive | inactive | inactive | inactive | inactive |  | inactive | inactive | inactive | inactive | inactive | inactive | inactive | inactive | inactive | inactive | inactive | inactive
